The text below walks through data of PubChem BioAssay (NCATS).

Results filed as inconclusive are left out. The source made the active and inactive calls. Unless noted, calls follow the shape of the dose curve; as a rule, active = well fitted curve in the direction sought with a large enough effect; inconclusive = small, poorly fitted or top-dose-only effect, or another doubt; inactive = no such curve, though single readings can be large; an effect the other way counts as inactive or inconclusive.

For assay [1], the target named is Estrogen receptor (Homo sapiens) (UniProt P03372). The assay can be described thus: qHTS assay for small molecule agonists of estrogen receptor alpha signaling (AID 588514; calls by dose curve;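 also: 0% = vehicle only and 100% = reference agonist; nearly all actives have a fitted effect of over 70% in size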). In outline:
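Read-out: CCF4 fluorescence from a beta-lactamase reporter in ER-alpha-UAS-bla HEK 293 cells after 18 hrs of compound exposure at 37 C. Normalized to 20 nM 17-beta-estradiol (100%) and DMSO (0%).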
A general note: In qHTS, concentration-response curves come from the screen itself.

In assay [2] the target is Bile acid receptor (Homo sapiens) (UniProt Q96RI1). Description: qHTS assay for small molecule antagonists of farnesoid X receptor signaling (AID 588526; calls by dose curve; also: % is scaled to controls: 0 for no effect and ±100 for the full control effect). In outline:
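Beta-lactamase reporter antagonist mode: HEK293T FXR-UAS-bla cells, titrated compound, CDCA stimulation, 16 h 37 C, CCF4 dye 2 h RT. Data normalized to CDCA 50 uM and DMSO; Hill-fit IC50.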

Assay [3] shares this target. Description: qHTS assay for small molecule agonists of farnesoid X receptor signaling (AID 588527; calls by dose curve;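 also: series mostly up to about 77 µM; 0% = vehicle basal and 100% = reference agonist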). The settings on record: HEK293T FXR-UAS-bla, beta-lactamase ratio, 16 h; activation: stronger effect = higher value. In a few lines: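 Quantitative HTS used FXR-UAS-bla HEK293T cells with 16 h compound incubation at 37 C. EC50 values came from concentration-response curves normalized to chenodeoxycholic acid.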

Assay [4] in a line: qHTS assay for small molecule antagonists of peroxisome proliferator-activated receptor delta signaling (AID 588535; active = well fitted inhibition curve with a large enough effect in the signal ratio, with a control signal flat, not every such curve was filed as active; the % refers to the signal ratio;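 as to max response: cells co-treated with a PPAR-delta agonist as stimulator during compound exposure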). The settings on record: HEK293T PPARd-UAS-bla, beta-lactamase FRET ratio, 18 h; 460 nm channel. In outline: (§1)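 Antagonist-mode qHTS using GeneBLAzer PPAR-delta-UAS-bla HEK293T cells; compound exposure 18 hrs at 37 C over a titration. Ratiometric CCF4 fluorescence at 460/530 nm; concentration-response points fitted to the Hill equation.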

Assay [5] addresses Peroxisome proliferator-activated receptor delta (Homo sapiens) (UniProt Q03181). Described as above. In outline: as §1
In assay [6] the target is Retinoic acid receptor RXR-alpha (Homo sapiens) (UniProt P19793). Description: qHTS assay for small molecule antagonists of retinoid X receptor alpha signaling (AID 588546; active = well fitted inhibition curve with a large enough effect in the signal ratio, with a control signal flat, not every such curve was filed as active; the % refers to the signal ratio; also: % is scaled to controls: 0 for no effect and ±100 for the full control effect). The conditions noted are these: HEK293T RXRa-UAS-bla, beta-lactamase ratio, antagonist mode. In a few lines: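 Beta-lactamase reporter inhibition, read as CCF4 fluorescence ratio (ex 405, em 460/530 nm) after 2 h at RT. HEK293T UAS-bla cells, 2500/well, were stimulated with 9-cis-RA at 500 or 100 nM final alongside test compound for 18 h at 37 C.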
Retinoic acid receptor RXR-alpha (Homo sapiens), sequence (P19793 whole entry, looked up): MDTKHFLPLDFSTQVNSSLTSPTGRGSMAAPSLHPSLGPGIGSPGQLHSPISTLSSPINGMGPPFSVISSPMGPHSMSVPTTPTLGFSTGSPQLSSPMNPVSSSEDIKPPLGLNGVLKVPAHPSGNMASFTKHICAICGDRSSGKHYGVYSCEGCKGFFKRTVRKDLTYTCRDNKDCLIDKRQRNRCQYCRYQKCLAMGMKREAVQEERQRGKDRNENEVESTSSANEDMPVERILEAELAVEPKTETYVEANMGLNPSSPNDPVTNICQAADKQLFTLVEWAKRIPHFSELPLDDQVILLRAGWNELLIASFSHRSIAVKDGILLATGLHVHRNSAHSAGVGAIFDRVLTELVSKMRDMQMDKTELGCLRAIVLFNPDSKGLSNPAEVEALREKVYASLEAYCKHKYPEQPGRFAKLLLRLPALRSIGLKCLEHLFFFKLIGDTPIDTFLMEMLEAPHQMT

In assay [7] the target is Thyroid hormone receptor beta (Homo sapiens) (UniProt P10828). Description: qHTS assay for small molecule antagonists of thyroid hormone receptor beta signaling (AID 588547; active = well fitted inhibition curve with a large enough effect in the signal ratio, with a control signal flat, not every such curve was filed as active; the % refers to the signal ratio;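 also: cells stimulated with 0.4 nM T3 agonist during compound exposure; series mostly up to about 77 µM; % is scaled to controls: 0 for no effect and ±100 for the full control effect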). The settings on record: TR-UAS-bla HEK293, beta-lactamase ratio, antagonist mode, 18 h. In outline:
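Inhibition of T3-driven (0.4nM final) beta-lactamase reporter activity was measured over 0.59 nM to 92 uM compound after 18 h at 37 C. The cells were GripTite HEK293 TR-UAS-bla in charcoal/dextran-stripped serum, with CCF4 ratio read-out and IC50 from Hill fits.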

Assay [8] in a line: qHTS assay for small molecule activators of the nuclear factor-kappa B (NF-kB) signaling pathway (AID 651749; active = well fitted activation curve with a large enough effect in the signal ratio; the % refers to the signal ratio; also: series mostly up to about 77 µM; % of control where 0% means no effect). The conditions noted are these: NF-kB-bla ME-180 cells, beta-lactamase FRET ratio, 16 h; activation: stronger effect = higher value. In a few lines:
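FRET-based beta-lactamase detection in ME-180 cells reports NF-kB response-element-driven transcription following overnight (16 hr) compound treatment.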

A short description of assay [9]: qHTS assay for environmental chemicals that activate the Aryl hydrocarbon Receptor (AhR) signaling pathway (AID 651777). Also: nearly all actives have a fitted effect of over 15% in size. Also: potency is read from the fitted curve at half-maximal effect. As to activation: % of control where 0% means no effect. The settings on record: 1A2-DRE human hepatoma cells, luciferase, 24 h; activation: stronger effect = higher value. In a few lines:
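Concentration–response screening used 1,200 1A2-DRE cells per well, 24 hr compound exposure (37 C, 5% CO2), and One-Glo luminescence as the AhR-driven CYP1A2 reporter signal.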

A short description of assay [10]: qHTS assay for cell viability of HEK293 cells (AID 743288). Also: % is scaled to controls: 0 for no effect and ±100 for the full control effect; nearly all actives have a fitted effect of over 50% in size. The conditions noted are these: ATP luminescence (CellTiter-Glo), 18 h; max response: stronger effect = lower value. In outline: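 HEK293, 18 h, 37 C, ATP luminescence. Cells at 2,000/well were allowed at least 5 h to settle before dosing; CellTiter-Glo developed 30 min at RT.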
Assay [11] can be described thus: qHTS assay for cell viability of the p53RE-bla HCT-116 cell line (AID 743292). Also: % is scaled to controls: 0 for no effect and ±100 for the full control effect; nearly all actives have a fitted effect of over 55% in size. In a few lines: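 Compound-exposed HCT-116 (p53RE-bla) cells, 4,000 per well, were kept 16 h at 37 C following a 5 h preincubation. Cell number was estimated from total ATP by CellTiter-Glo luminescence read after 30 min at room temperature.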
Assay [12] concerns the target Nuclear receptor subfamily 1 group I member 2 (Rattus norvegicus) (UniProt Q9R1A7). Description: qHTS assay for small molecule activators of the rat pregnane X receptor (rPXR) signaling pathway (AID 651751; call rule not given here; also: 0% is about no effect). The settings on record: rPXR reporter cells, luciferase (One-Glo), 24 h.
A short description of assay [13]: qHTS assay for small molecule activators of the human pregnane X receptor (PXR) signaling pathway (AID 720659; call rule not given here; also: 0% is about no effect).
Assay [14] deals with DNA dC->dU-editing enzyme APOBEC-3G (Homo sapiens) (UniProt Q9HC16). The assay can be described thus: qHTS for inhibitors of Vif-A3G interactions: Validation (AID 588379). Also: 0% is about no effect. In a few lines:
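Yellow fluorescence (Ex 488, Em 500-530) of Vif-coexpressing HeLa A3G-eYFP cells, scanned by Acumen cytometer, reports blocked A3G degradation. Cells plated at 700/well overnight at 37 deg C before compound addition, then a further overnight compound incubation at 37 deg C.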

Assay [15] has as its target Glucocorticoid receptor (Homo sapiens) (UniProt P04150). Description: qHTS assay for small molecule agonists of glucocorticoid receptor signaling (AID 588532; active = well fitted curve in the direction sought with a large enough effect in the signal ratio, with a control signal flat; the % refers to the signal ratio;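 also: 100% = dexamethasone at 0.1 µM and 0% = DMSO only wells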). The settings on record: HeLa MMTV-bla, beta-lactamase ratio, agonist, 18 h; activation: stronger effect = higher value, percent of dexamethasone control, DMSO zero. In a few lines: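 Using MMTV-bla HeLa cells in medium with 1% stripped FBS and 25 mM HEPES, compounds were titrated and incubated overnight-length (18 h). Beta-lactamase cleavage of CCF4 was quantified by dual-emission fluorescence.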

Assay [16] has as its target Peroxisome proliferator-activated receptor gamma (Homo sapiens) (UniProt P37231). The assay can be described thus: qHTS assay for small molecule agonists of peroxisome proliferator-activated receptor gamma signaling (AID 588536; active = well fitted curve in the direction sought with a large enough effect in the signal ratio, with a control signal flat, not every such curve was filed as active; the % refers to the signal ratio). In outline: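 Using GeneBLAzer HEK293 cells, response was quantified by CCF4 fluorescence and normalized between basal DMSO (0%) and rosiglitazone 2 uM (100%); curves yielded half-maximal stimulation concentration and efficacy.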

Assay [17] is described as follows: qHTS assay for small molecule agonists of the antioxidant response element (ARE) signaling pathway measured by Nrf2-dependant transcriptional activity (AID 720636; active = well fitted curve in the direction sought with a large enough effect in the repeat runs; an effect the other way counts as inactive or inconclusive;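 also: HepG2 cells with an ARE-driven luciferase reporter; % of control where 0% means no effect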). In outline: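 Attachment 6 hr at 37 C, then compound versus DMSO vehicle for 16 hr in ARE-luc HepG2 cells (1% dialyzed FBS); luminescence recorded 30 min after ONE-Glo addition at room temperature.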

The target of assay [18] is 3',5'-cyclic-AMP phosphodiesterase 4B (Homo sapiens) (UniProt Q07343). Description: qHTS Assay for Inhibitors of PDE-IV (AID 607; active = well fitted activation curve with a large enough effect in the main read-out, with a control signal flat, not every such curve was filed as active; also: % of control where 0% means no effect). In outline:
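Live HEK293 cells with a modified cyclic nucleotide-gated (CNG) channel report intracellular cAMP via membrane-potential dye fluorescence (ex 535/em 590 nm). Endogenous PDE-IV was targeted. Compounds were tested at up to 22.9 uM final; RO 20-1724 100 uM served as control.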

The target of assay [19] is Cytochrome P450 2D6 (Homo sapiens) (UniProt P10635). Description: qHTS Assay for Inhibitors and Substrates of Cytochrome P450 2D6 (AID 891). Also: nearly all actives have a fitted effect of over 60% in size. Also: potency is read from the fitted curve at half-maximal effect. In a few lines: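 Luminescent read-out of luciferin formed by 5 nM human CYP2D6 demethylating 30 uM Luciferin-ME EGE (Km level) over 60 min at room temperature after NADPH regeneration addition. Data normalized to full inhibition by 1.43 uM quinidine.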
Cytochrome P450 2D6 (Homo sapiens), sequence (P10635 whole entry, looked up): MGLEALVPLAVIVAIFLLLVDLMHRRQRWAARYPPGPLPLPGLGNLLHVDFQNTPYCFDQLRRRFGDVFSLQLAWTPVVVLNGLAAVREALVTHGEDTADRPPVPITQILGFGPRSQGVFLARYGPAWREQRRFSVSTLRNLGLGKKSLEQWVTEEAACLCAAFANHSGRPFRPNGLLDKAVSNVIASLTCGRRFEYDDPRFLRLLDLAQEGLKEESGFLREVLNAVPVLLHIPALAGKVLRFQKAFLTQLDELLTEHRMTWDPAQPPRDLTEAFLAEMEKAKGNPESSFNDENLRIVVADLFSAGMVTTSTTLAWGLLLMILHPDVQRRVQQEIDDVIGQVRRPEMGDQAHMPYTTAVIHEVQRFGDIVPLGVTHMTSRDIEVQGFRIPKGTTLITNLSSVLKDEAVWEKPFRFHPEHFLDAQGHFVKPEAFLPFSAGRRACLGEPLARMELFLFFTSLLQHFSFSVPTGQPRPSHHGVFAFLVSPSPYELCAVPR

Thyroid hormone receptor beta (Homo sapiens), sequence (P10828 whole entry, looked up): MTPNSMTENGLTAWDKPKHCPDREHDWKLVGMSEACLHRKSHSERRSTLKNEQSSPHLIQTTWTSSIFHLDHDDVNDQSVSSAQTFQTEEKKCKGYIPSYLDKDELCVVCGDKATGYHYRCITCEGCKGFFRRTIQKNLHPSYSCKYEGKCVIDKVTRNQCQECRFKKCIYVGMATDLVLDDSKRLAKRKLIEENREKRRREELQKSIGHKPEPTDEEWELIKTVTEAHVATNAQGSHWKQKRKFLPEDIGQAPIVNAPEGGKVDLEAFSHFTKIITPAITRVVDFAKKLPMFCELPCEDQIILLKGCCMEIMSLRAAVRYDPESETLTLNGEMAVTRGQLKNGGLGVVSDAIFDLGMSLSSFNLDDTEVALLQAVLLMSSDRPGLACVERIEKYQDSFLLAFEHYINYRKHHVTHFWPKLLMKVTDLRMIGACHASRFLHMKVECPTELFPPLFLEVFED
Bile acid receptor (Homo sapiens), sequence (Q96RI1 whole entry, looked up): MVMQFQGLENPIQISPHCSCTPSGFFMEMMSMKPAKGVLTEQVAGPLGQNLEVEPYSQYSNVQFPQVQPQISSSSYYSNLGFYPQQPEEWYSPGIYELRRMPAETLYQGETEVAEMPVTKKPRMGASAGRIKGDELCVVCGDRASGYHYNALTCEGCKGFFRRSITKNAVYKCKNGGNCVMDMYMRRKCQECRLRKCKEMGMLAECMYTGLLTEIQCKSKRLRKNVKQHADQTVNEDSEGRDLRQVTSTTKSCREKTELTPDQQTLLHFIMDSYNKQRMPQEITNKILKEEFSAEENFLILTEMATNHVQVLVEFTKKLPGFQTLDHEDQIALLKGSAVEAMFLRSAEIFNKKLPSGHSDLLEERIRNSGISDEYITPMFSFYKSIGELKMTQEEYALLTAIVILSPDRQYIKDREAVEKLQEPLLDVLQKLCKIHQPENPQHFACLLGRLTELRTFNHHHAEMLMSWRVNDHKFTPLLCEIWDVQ
DNA dC->dU-editing enzyme APOBEC-3G (Homo sapiens), sequence (Q9HC16 whole entry, looked up): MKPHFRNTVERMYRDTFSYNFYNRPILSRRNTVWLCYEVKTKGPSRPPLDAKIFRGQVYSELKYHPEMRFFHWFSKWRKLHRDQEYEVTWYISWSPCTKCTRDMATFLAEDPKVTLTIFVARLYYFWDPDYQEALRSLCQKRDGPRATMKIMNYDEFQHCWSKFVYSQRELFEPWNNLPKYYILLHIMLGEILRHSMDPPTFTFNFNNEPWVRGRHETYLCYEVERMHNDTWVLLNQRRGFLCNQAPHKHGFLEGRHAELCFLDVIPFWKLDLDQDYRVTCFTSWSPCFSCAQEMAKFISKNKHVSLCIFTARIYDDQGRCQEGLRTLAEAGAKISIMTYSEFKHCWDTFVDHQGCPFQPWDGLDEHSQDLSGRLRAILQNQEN
3',5'-cyclic-AMP phosphodiesterase 4B (Homo sapiens), sequence (Q07343 whole entry, looked up): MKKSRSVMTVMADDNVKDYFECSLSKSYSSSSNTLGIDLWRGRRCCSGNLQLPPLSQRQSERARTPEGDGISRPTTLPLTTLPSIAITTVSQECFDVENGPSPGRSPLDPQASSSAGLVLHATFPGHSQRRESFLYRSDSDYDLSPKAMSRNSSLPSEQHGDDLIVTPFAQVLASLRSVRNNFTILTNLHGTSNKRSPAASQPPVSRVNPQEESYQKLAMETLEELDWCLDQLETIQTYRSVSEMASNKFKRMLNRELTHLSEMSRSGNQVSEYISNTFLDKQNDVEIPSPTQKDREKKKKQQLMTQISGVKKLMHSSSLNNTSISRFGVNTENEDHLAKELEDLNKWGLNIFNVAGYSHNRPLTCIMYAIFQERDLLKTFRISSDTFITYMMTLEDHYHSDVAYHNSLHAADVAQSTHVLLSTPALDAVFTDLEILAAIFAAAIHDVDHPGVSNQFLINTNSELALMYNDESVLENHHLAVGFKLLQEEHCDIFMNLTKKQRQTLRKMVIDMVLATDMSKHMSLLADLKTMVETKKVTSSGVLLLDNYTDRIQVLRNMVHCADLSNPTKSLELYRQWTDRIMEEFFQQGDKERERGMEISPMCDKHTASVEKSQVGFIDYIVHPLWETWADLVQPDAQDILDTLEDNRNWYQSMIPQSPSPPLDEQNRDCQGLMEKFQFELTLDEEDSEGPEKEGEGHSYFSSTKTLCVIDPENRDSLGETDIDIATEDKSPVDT
Estrogen receptor (Homo sapiens), sequence (P03372 whole entry, looked up): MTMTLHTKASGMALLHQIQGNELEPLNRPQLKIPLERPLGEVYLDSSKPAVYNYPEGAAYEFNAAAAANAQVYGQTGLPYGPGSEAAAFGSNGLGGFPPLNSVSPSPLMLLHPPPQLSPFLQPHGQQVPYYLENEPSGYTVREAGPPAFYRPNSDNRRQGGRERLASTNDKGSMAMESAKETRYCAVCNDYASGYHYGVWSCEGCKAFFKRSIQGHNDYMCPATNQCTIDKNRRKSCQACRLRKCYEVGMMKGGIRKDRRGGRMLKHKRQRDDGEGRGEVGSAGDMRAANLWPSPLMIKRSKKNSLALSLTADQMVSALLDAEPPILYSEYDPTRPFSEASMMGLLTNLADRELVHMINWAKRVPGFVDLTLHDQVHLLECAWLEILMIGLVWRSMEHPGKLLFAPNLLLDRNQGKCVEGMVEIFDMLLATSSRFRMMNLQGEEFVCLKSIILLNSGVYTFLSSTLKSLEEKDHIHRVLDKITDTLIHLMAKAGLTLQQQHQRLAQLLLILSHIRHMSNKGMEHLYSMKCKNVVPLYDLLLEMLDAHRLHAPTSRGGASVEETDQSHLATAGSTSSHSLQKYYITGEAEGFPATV
Glucocorticoid receptor (Homo sapiens), sequence (P04150 whole entry, looked up): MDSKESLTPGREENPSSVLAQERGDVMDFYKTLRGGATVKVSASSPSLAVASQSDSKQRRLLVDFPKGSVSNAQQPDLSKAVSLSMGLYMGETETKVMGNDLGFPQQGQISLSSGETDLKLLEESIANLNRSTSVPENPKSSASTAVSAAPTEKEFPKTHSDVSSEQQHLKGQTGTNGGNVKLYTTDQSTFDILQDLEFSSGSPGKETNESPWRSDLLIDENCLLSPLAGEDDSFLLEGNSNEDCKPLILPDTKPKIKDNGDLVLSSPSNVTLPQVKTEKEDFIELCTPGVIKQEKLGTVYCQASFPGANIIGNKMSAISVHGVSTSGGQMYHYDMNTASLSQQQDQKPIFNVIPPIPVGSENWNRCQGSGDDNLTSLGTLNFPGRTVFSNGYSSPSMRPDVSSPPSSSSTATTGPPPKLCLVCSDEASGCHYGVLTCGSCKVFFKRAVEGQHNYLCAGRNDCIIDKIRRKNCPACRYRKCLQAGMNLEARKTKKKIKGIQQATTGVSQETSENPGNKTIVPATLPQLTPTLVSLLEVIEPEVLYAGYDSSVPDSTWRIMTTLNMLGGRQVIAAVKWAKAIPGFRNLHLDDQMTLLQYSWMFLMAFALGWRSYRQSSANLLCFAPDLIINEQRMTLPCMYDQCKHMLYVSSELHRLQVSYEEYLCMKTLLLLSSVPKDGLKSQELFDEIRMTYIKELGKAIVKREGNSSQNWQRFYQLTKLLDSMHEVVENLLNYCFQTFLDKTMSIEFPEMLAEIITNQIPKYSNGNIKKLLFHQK
Nuclear receptor subfamily 1 group I member 2 (Rattus norvegicus), sequence (Q9R1A7 whole entry, looked up): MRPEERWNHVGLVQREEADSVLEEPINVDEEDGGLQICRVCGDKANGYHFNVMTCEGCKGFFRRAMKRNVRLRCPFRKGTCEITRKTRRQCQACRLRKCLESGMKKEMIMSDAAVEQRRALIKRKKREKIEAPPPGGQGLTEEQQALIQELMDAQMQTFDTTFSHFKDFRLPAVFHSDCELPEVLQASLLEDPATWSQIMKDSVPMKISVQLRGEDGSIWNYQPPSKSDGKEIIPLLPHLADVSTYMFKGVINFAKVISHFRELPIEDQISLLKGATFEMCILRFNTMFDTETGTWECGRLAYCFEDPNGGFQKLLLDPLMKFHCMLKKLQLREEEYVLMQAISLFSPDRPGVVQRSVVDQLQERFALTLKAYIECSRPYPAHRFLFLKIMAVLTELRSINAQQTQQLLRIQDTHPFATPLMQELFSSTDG

In the case of `O=C(NC(=O)c1c(F)cccc1F)Nc1ccc(Cl)cc1`, the Potency result in assay [1], in assay [2], in assay [5] and in assay [11] was “inactive” throughout. Besides, the activation in assay [3] was 1.72% (inactive); in [8], 0.393% (inactive). Also, the max response was -32.8% in [4], -3.02% (inactive) in assay [6], -0.376% (inactive) in [10] and 11% (inactive) in assay [12]. In addition, in [7], the activity change % (negative = inhibition) was -1.34% (inactive). The Potency in assay [9] was 2.51 µM (active). Further, in [13], the outcome was inactive.

Regarding `COc1cc2c(cc1OC)-c1c(OC)c(OC)c(C=O)c3c1[C@H](C2)N(C)CC3`, the outcome in assay [14] was inactive.

With `C/C=C1/C[C@@H](C)[C@](O)(CO)C(=O)OCC2=CCN3CC[C@@H](OC1=O)C23` (stereo partly drawn), the compound was classed as inactive in [14].

For the compound `CC(C)N(C(=O)CCl)c1ccccc1`, the activation in [15] was -11.4% (inactive); in [9], -1.87% (inactive). Also, in assay [11], the Potency result is “inactive”. Also, the call in [13] was inactive.

For `C[C@]12CCC3C(CC[C@]4(O)C[C@@H](O)CC[C@]34C=O)[C@@]1(O)CC[C@@H]2C1=CC(=O)OC1` (stereo partly drawn), the call in assay [14] was inactive.

With `CSc1nc(NC(C)C)nc(NC(C)C)n1`, the Potency result in assay [1], in [16] and in [17] was “inactive” in each case. Also, the activity change % (negative = inhibition) in assay [7] was -0.16% (inactive). Also, the activation in assay [9] was -2.16% (inactive). Also, the max response in assay [10] was 2.18% (inactive).

Turning to `CCCCN(CC)c1c([N+](=O)[O-])cc(C(F)(F)F)cc1[N+](=O)[O-]`, the figures for the activation in [15], in assay [8] and in assay [9] were -5.8% (inactive), -1.55% (inactive) and -0.444% (inactive), respectively. Further, the max response in assay [4] is 41.5%; in assay [6], -14% (inactive); in [10] it was -10.2% (inactive); in assay [12] it was 3.44% (inactive). In addition, the activity change % (negative = inhibition) in assay [7] is -21.6% (inactive). In [17], the Potency result was “inactive”.

As to `CNC(=O)[C@H]1C[C@@H]1[C@H](NP(=O)(c1ccccc1)c1ccccc1)c1ccccc1`, in [18], the call was inactive.

In the case of `O=C(Oc1ccc([N+](=O)[O-])cc1)N1CCC(N2CCCCC2)CC1`, the compound was called inactive in assay [18].

Regarding `COc1cc2c(cc1OC)[C@]13CCN4CC5=CCO[C@@H]6CC(=O)N2[C@@H]1[C@H]6[C@@H]5C[C@H]43`, the Potency result in assay [19] was “inactive”.

Consider `COC(=O)C1(C)C=C2C(=C(C)C(=O)C2C)CN1` (stereo not drawn), for which the compound was classed as inactive in assay [18].

Take `CCN1C[C@@]2(COC)[C@H](O)C[C@H](OC)[C@@]34[C@@H]5C[C@@]6(O)[C@H](OC(=O)c7ccccc7)[C@H]5[C@@](OC(C)=O)([C@H]([C@@H](OC)[C@H]23)[C@H]14)[C@H](O)[C@@H]6OC`: in assay [19], the Potency entry is “inactive”.

`COC(=O)[C@@]1(Cc2ccccc2)[C@H]2c3cc(C(=O)N(C)C)n(C)c3C[C@H]2CN1C(=O)c1ccccc1`: the compound was classed as inactive in assay [18].

For the compound `C=C(C)c1ccccc1`, the activation in assay [3] was -3.16% (inactive).

Turning to `C=CCO[C@@H](Cn1ccnc1)c1ccc(Cl)cc1Cl`, the Potency in assay [19] is 5.01 µM (active).
